# PubChem BioAssay (EPA / NIEHS)
# “And” between values parts separate entries of the source, which are not always exact repeats. Identical values can stand only once. A structure can be active in one record and inactive in another. The source made the active and inactive calls. The calls were made as follows: active = hit-call score of the fitted dose curve at least 0.9, where 1 is the maximum; inactive = score below 0.9.
# Tests used:
# Settings in all cases: mRNA level, 48 h; actives raise or lower the signal
# [1] = read-out: solute carrier (SLCO1B1), SLCO1B1 (gene 10599); assay: LTEA_HepaRG_SLCO1B1: Life Technologies and Expression Analysis (LTEA) Assay for solute carrier (SLCO1B1) using HepaRG (AID 2283530)
# How it was run: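 Gain or loss of SLCO1B1 mRNA is fitted against the 0.5% DMSO vehicle in human HepaRG liver cells treated 48 h at up to 100 uM in half-log steps. Expression comes from qRT-PCR normalized to endogenous controls.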
# [2] = read-out: sulfotransferase 2A1 (SULT2A1), SULT2A1 (gene 6822); assay: LTEA_HepaRG_SULT2A1: Life Technologies and Expression Analysis (LTEA) Assay for sulfotransferase 2A1 (SULT2A1) using HepaRG (AID 2283531)
# How it was run: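 Cells were plated and cultured 48 h, switched to serum-free induction medium, then dosed in duplicate for 48 h (8 concentrations, max 100 uM). RNA was isolated and SULT2A1 expression measured by qRT-PCR; gain or loss of signal fitted relative to DMSO.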
# [3] = read-out: Transforming Growth Factor (TGFA), TGFA (gene 7039); assay: LTEA_HepaRG_TGFA: Life Technologies and Expression Analysis (LTEA) Assay for Transforming Growth Factor (TGFA) using HepaRG (AID 2283532)
# How it was run: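 Gene expression of TGFA was quantified by qRT-PCR after human HepaRG cells were treated for 48 h with test chemicals (eight concentrations, highest 100 uM, 0.5% DMSO). Activity in either direction was fitted relative to DMSO.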
# [4] = read-out: Transforming Growth Factor (TGFB1), TGFB1 (gene 7040); assay: LTEA_HepaRG_TGFB1: Life Technologies and Expression Analysis (LTEA) Assay for Transforming Growth Factor (TGFB1) Transporter using HepaRG (AID 2283533)
# How it was run: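 Expression change of TGFB1 in human HepaRG cells is measured after a 48 h chemical exposure, up to 100 uM in 0.5% DMSO vehicle. Curves are fitted in both directions relative to the DMSO baseline.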
# TIMP1, TIMP1 (gene 7076) = assay: LTEA_HepaRG_TIMP1: Life Technologies and Expression Analysis (LTEA) Assay for TIMP1 using HepaRG (AID 2283534);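 as to outcome: TaqMan qRT-PCR signal normalized to ACTB GAPDH and POLR2A housekeeping genes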
# How it was run: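 We dosed human liver HepaRG cultures for 48 hours with up to 100 uM test chemical and measured TIMP1 expression by qRT-PCR. Activity in either direction is fitted relative to the 0.5% DMSO vehicle.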
# [5] = read-out: Tumor necrosis factor receptor 1 (TNFRSF1A), TNFRSF1A (gene 7132); assay: LTEA_HepaRG_TNFRSF1A: Life Technologies and Expression Analysis (LTEA) Assay for Tumor necrosis factor receptor 1 (TNFRSF1A) using HepaRG (AID 2283535)
# How it was run: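 Expression of TNFRSF1A in human HepaRG liver cells was measured by qRT-PCR 48 h after chemical dosing (maximum 100 uM). Bidirectional curve fitting used 0.5% DMSO as baseline.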
# [6] = read-out: Thyroid Hormone Responsive (THRSP), THRSP (gene 7069); assay: LTEA_HepaRG_THRSP: Life Technologies and Expression Analysis (LTEA) Assay for Thyroid Hormone Responsive (THRSP) using HepaRG (AID 2283536)
# How it was run: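 Cell model: human HepaRG, approx. 100,000 cells/well, 0.5% DMSO vehicle. Exposure lasts 48 h; phenobarbital 1 mM serves as induction positive control. Gene expression is measured by qRT-PCR against three endogenous control genes.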
# [7] = read-out: Cellular tumor antigen p53 (Homo sapiens) (UniProt P04637); assay: LTEA_HepaRG_TP53: Life Technologies and Expression Analysis (LTEA) Assay for Tumor Protein P53 (TP53) using HepaRG (AID 2283537)
# How it was run: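 Gain or loss of TP53 mRNA signal is scored relative to 0.5% DMSO after 48 h chemical treatment of HepaRG liver cells, tested in duplicate at eight half-log concentrations up to 100 uM.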
# [8] = read-out: UDP glucuronosyltransferase (UGT1A1), UGT1A1 (gene 54658); assay: LTEA_HepaRG_UGT1A1: Life Technologies and Expression Analysis (LTEA) Assay for UDP glucuronosyltransferase (UGT1A1) using HepaRG (AID 2283538)
# How it was run: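 mRNA induction or loss of UGT1A1, by TaqMan qRT-PCR, in duplicate HepaRG wells after 48 h exposure to half-log dilutions topping at 100 uM; DMSO (0.5%) served as baseline.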
# [9] = read-out: UDP glucuronosyltransferase (UGT1A6), UGT1A6 (gene 54578); assay: LTEA_HepaRG_UGT1A6: Life Technologies and Expression Analysis (LTEA) Assay for UDP glucuronosyltransferase (UGT1A6) using HepaRG (AID 2283539)
# How it was run: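 Endpoint is UGT1A6 transcript induction or loss in a human liver cell line, quantified by TaqMan qRT-PCR 48 h after dosing. Concentrations ran from 100 uM downward in half-log steps in 0.5% DMSO; activity was fitted in both directions versus vehicle.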
# Chain of Cellular tumor antigen p53 (Homo sapiens) (P04637 whole entry, looked up): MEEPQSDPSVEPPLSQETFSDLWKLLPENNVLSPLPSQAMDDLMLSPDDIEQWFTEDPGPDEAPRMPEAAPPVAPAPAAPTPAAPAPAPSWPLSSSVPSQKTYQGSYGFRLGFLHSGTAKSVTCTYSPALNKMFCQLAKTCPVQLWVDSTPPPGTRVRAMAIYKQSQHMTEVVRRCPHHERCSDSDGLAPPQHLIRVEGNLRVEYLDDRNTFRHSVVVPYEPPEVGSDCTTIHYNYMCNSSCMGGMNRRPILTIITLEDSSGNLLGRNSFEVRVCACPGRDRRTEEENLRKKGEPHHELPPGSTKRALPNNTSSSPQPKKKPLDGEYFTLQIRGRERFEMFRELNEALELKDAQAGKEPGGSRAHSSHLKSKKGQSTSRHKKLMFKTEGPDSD
structure (smiles),measurement,setting,value
CCOCN(C(=O)CCl)c1c(C)cccc1CC,AC50,[1],81.3 µM (active)
same,AC50,[2],83.8 µM (active)
same,outcome,[3],inactive
same,outcome,[4],inactive
same,outcome,"TIMP1, TIMP1 (gene 7076)",inactive
same,outcome,[5],inactive
same,AC50,[6],9.92 µM (active)
same,outcome,[7],inactive
same,outcome,[8],inactive
same,outcome,[9],inactive
CC1(C)C(C=C(Cl)Cl)C1C(=O)OC(C#N)c1ccc(F)c(Oc2ccccc2)c1 (configuration not stated),outcome,[1],inactive
same,AC50,[2],50 µM (active)
same,outcome,[3],inactive
same,outcome,[4],inactive
same,outcome,"TIMP1, TIMP1 (gene 7076)",inactive
same,outcome,[5],inactive
same,outcome,[6],inactive
same,outcome,[7],inactive
same,AC50,[8],10.2 µM (active)
same,outcome,[9],inactive
CCc1ccc(C(=O)NN(C(=O)c2cc(C)cc(C)c2)C(C)(C)C)cc1,outcome,[1],inactive
same,outcome,[2],inactive
same,outcome,[3],inactive
same,outcome,[4],inactive
same,outcome,"TIMP1, TIMP1 (gene 7076)",inactive
same,outcome,[5],inactive
same,AC50,[6],21.5 µM (active)
same,outcome,[7],inactive
same,AC50,[8],12.3 µM (active)
same,outcome,[9],inactive
O=C(Nc1ccccc1)Nc1cnns1,AC50,[1],74.2 µM (active)
same,AC50,[2],50 µM (active)
same,outcome,[3],inactive
same,outcome,[4],inactive
same,outcome,"TIMP1, TIMP1 (gene 7076)",inactive
same,outcome,[5],inactive
same,AC50,[6],73.5 µM (active)
same,outcome,[7],inactive
same,AC50,[8],87.2 µM (active)
same,AC50,[9],77.9 µM (active)
O=C(O)C(F)(F)C(F)(F)C(F)(F)C(F)(F)C(F)(F)C(F)(F)C(F)(F)F,outcome,[1],inactive
same,outcome,[2],inactive
same,outcome,[3],inactive
same,outcome,[4],inactive
same,outcome,"TIMP1, TIMP1 (gene 7076)",inactive
same,outcome,[5],inactive
same,AC50,[6],26.1 µM (active)
same,outcome,[6],inactive
same,AC50,[7],12.3 µM (active)
same,outcome,[7],inactive
same,AC50,[8],3.11 µM (active) and 7.73 µM (active)
same,outcome,[9],inactive
ClC1C(Cl)C(Cl)C(Cl)C(Cl)C1Cl (configuration not stated),outcome,[1],inactive
same,outcome,[2],inactive
same,outcome,[3],inactive
same,outcome,[4],inactive
same,outcome,"TIMP1, TIMP1 (gene 7076)",inactive
same,outcome,[5],inactive
same,outcome,[6],inactive
same,outcome,[7],inactive
same,AC50,[8],780 nM (active) and 3.95 µM (active)
same,outcome,[9],inactive
CNC(=O)Oc1cccc(N=CN(C)C)c1,outcome,[1],inactive
same,outcome,[2],inactive
same,outcome,[3],inactive
same,outcome,[4],inactive
same,outcome,"TIMP1, TIMP1 (gene 7076)",inactive
same,outcome,[5],inactive
same,outcome,[6],inactive
same,outcome,[7],inactive
same,outcome,[8],inactive
same,outcome,[9],inactive
COP(=O)(OC)OC=C(Cl)Cl,outcome,[1],inactive
same,outcome,[2],inactive
same,outcome,[3],inactive
same,outcome,[4],inactive
same,outcome,"TIMP1, TIMP1 (gene 7076)",inactive
same,outcome,[5],inactive
same,outcome,[6],inactive
same,outcome,[8],inactive
same,outcome,[9],inactive
CC(C)OC(=O)Nc1cccc(Cl)c1,outcome,[1],inactive
same,outcome,[2],inactive
same,outcome,[3],inactive
same,outcome,[4],inactive
same,outcome,"TIMP1, TIMP1 (gene 7076)",inactive
same,AC50,[5],50 µM (active)
same,outcome,[6],inactive
same,outcome,[7],inactive
same,outcome,[8],inactive
same,outcome,[9],inactive
Clc1ccccc1-c1nnc(-c2ccccc2Cl)nn1,outcome,[1],inactive
same,outcome,[2],inactive
same,outcome,[3],inactive
same,outcome,[4],inactive
same,outcome,"TIMP1, TIMP1 (gene 7076)",inactive
same,outcome,[5],inactive
same,AC50,[6],50 µM (active)
same,AC50,[8],10.7 µM (active)
same,outcome,[9],inactive
C[C@H]1[C@H](c2ccc(Cl)cc2)SC(=O)N1C(=O)NC1CCCCC1,AC50,[1],60.7 µM (active)
same,AC50,[2],93.4 µM (active)
same,AC50,[3],69.5 µM (active)
same,AC50,[4],50 µM (active)
same,outcome,"TIMP1, TIMP1 (gene 7076)",inactive
same,outcome,[5],inactive
same,AC50,[6],90.2 µM (active)
same,AC50,[7],82.3 µM (active)
same,AC50,[8],88.6 µM (active)
same,AC50,[9],78.8 µM (active)
CCCN(CCOc1c(Cl)cc(Cl)cc1Cl)C(=O)n1ccnc1,AC50,[1],64.2 µM (active)
same,AC50,[2],34.9 µM (active)
same,AC50,[3],50 µM (active)
same,AC50,[4],27.6 µM (active)
same,outcome,"TIMP1, TIMP1 (gene 7076)",inactive
same,outcome,[5],inactive
same,AC50,[6],3.79 µM (active)
same,AC50,[7],17.6 µM (active)
same,AC50,[8],73.7 µM (active)
same,AC50,[9],72.5 µM (active)
CC[C@H](C)[C@H]1O[C@]2(C=C[C@@H]1C)C[C@@H]1C[C@@H](C/C=C(\C)[C@@H](O[C@H]3C[C@H](OC)[C@@H](O[C@H]4C[C@H](OC)[C@@H](O)[C@H](C)O4)[C@H](C)O3)[C@@H](C)/C=C/C=C3\CO[C@@H]4[C@H](O)C(C)=C[C@@H](C(=O)O1)[C@]34O)O2 (tested in a mixture with another compound),AC50,[1],15.2 µM (active)
same,AC50,[2],8.58 µM (active)
same,AC50,[3],13.9 µM (active)
same,AC50,[4],55.3 µM (active)
same,AC50,"TIMP1, TIMP1 (gene 7076)",11.7 µM (active)
same,AC50,[5],51.4 µM (active)
same,outcome,[6],inactive
same,AC50,[7],6.99 µM (active)
same,AC50,[9],18.6 µM (active)
O=C(O)CCCOc1ccc(Cl)cc1Cl,outcome,[1],inactive
same,outcome,[2],inactive
same,outcome,[3],inactive
same,outcome,[4],inactive
same,outcome,"TIMP1, TIMP1 (gene 7076)",inactive
same,outcome,[5],inactive
same,outcome,[6],inactive
same,outcome,[7],inactive
same,AC50,[8],34.5 µM (active)
same,outcome,[9],inactive
C#CCN1C(=O)COc2cc(F)c(N3C(=O)C4=C(CCCC4)C3=O)cc21,outcome,[1],inactive
same,outcome,[2],inactive
same,outcome,[3],inactive
same,outcome,[4],inactive
same,outcome,"TIMP1, TIMP1 (gene 7076)",inactive
same,outcome,[5],inactive
same,outcome,[6],inactive
same,AC50,[8],1.95 µM (active)
same,outcome,[9],inactive
CCOC1Oc2ccc(OS(C)(=O)=O)cc2C1(C)C (configuration not stated),AC50,[1],73.6 µM (active)
same,AC50,[2],83.5 µM (active)
same,AC50,[3],90.8 µM (active)
same,outcome,[4],inactive
same,outcome,"TIMP1, TIMP1 (gene 7076)",inactive
same,outcome,[5],inactive
same,AC50,[6],89.3 µM (active)
same,AC50,[8],11.8 µM (active)
same,AC50,[9],85.4 µM (active)
